High-throughput results: PubChem BioAssay, National Center for Advancing Translational Sciences (NCATS)
DT40 TDP1 CPT = DT40-hTDP1 cell growth loss with CPT; Potency, µM (highest dose often 46.2 µM), for inactives: top-dose activity change, negative = growth inhibition, hits mostly inhibitors; hit rate 12% among 420,000; chicken DT40 Tdp1-/-;hTDP1 cells + 20 nM CPT, ATP luminescence, 48 h; further: potency means the concentration at half of the fitted maximal effect; on the % scale 0 is the no-effect control and ±100 the full control effect; nearly all actives have a fitted effect of over 55% in size
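Chicken DT40 Tdp1-/- cells complemented with human TDP1, 400 cells/well, exposed to compounds plus 20 nM camptothecin for at least 48 h at 37 C; viability read as ATP content by CellTiter-Glo luminescence.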
IL1B secr inh = inflammasome signaling inhibition, IL-1 beta readout | THP-1 LPS/ATP IL-1B secretion, AlphaLISA, 16 h; stronger effect = lower value | activity change, % at 57.5 µM | hit rate 4.7% among 360,000 | AID 743279; in the data active means activity change below about -50%; inconclusive means mostly about -30% to -49%; further: on the % scale 0 is the no-effect control and ±100 the full control effect
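Secreted IL-1B measured by AlphaLISA bead assay after 16 h compound exposure of THP-1 cells; compounds (final up to 57.5 uM) added 1 h before LPS (250 ng/mL) and ATP (1.25 mM) stimulation; lower signal means less secretion.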
DT40 TDP1 no CPT = qHTS for Inhibitors of human tyrosyl-DNA phosphodiesterase 1 (TDP1): qHTS in cells in absence of CPT. DT40 Tdp1-/- hTDP1 cells, no CPT, ATP luminescence, 48 h. Potency, µM (top dose mostly 46.2 µM), without a hit: at the highest dose activity change, negative = growth inhibition, actives largely listed as inhibitors. hit rate 15% among 420,000. AID 686978, 2013; further: potency means the concentration at half of the fitted maximal effect; on the % scale 0 is the no-effect control and ±100 the full control effect; nearly all actives have a fitted effect of over 55% in size
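Growth kinetics read by CellTiter-Glo luminescence after ≥48 hr at 37 °C. Cells: DT40 Tdp1-/- stably carrying human TDP1, 400 per well, compound exposure in the absence of CPT (DMSO vehicle).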
TGFb inhibitor = inhibitors of TGF-b signaling | HepG2 CAGA-GFP TGF-b/SMAD3 reporter, GFP fluorescence, 18 h; TGF-beta stimulated, 500 pg/mL final | Potency, µM (top dose mostly 46.1 µM), for inactives: at the top dose activity, negative = inhibition, actives largely listed as inhibitors | AID 588855 | hit rate 1.2% among 410,000; further: potency means the concentration at half of the fitted maximal effect; on the % scale 0 is the no-effect control and ±100 the full control effect; nearly all actives have a fitted effect of over 65% in size
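HEPG2 CAGA-GFP reporter cells (1000/well, DMEM with 1% FBS) received compounds, then recombinant TGF-beta at 500 pg/mL final for 18 hours at 37 degrees C. Per-cell GFP summed per well was normalised to unstimulated and stimulated DMSO controls before curve fitting.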
HepG2 tox-1 = HepG2 cytotoxicity, counter-screen for TGF-b inhibitors; hit rate 0.76% among 410,000; Potency, µM (top dose mostly 46.1 µM), for the others: at the top dose activity change, negative = cytotoxicity, actives largely listed as cytotoxic; HepG2 CAGA-GFP viability, ATP luminescence, 18 h; AID 588856; further: potency means the concentration at half of the fitted maximal effect
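HepG2 CAGA-GFP cells (1000/well, DMEM with 1% FBS) received compound, then TGF-beta at 500 pg/mL final, and were incubated 18 hours at 37 degrees C. Viability was read by CellTiter-Glo luminescence. Media-only wells were set as complete cell-killing and DMSO as no toxicity.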
TDP1 inh = TDP1 (human) enzyme inhibition. Q9NUW8. recombinant TDP1, AlphaScreen DNA substrate cleavage. Potency, µM (doses to about 130 µM), for the others: at the top dose activity change, negative = inhibition, hits mostly inhibitors. hit rate 0.28% among 350,000. AID 485290; further: potency means the concentration at half of the fitted maximal effect; on the % scale 0 is the no-effect control and ±100 the full control effect; nearly all actives have a fitted effect of over 40% in size
Target sequence (Q9NUW8 whole entry, looked up): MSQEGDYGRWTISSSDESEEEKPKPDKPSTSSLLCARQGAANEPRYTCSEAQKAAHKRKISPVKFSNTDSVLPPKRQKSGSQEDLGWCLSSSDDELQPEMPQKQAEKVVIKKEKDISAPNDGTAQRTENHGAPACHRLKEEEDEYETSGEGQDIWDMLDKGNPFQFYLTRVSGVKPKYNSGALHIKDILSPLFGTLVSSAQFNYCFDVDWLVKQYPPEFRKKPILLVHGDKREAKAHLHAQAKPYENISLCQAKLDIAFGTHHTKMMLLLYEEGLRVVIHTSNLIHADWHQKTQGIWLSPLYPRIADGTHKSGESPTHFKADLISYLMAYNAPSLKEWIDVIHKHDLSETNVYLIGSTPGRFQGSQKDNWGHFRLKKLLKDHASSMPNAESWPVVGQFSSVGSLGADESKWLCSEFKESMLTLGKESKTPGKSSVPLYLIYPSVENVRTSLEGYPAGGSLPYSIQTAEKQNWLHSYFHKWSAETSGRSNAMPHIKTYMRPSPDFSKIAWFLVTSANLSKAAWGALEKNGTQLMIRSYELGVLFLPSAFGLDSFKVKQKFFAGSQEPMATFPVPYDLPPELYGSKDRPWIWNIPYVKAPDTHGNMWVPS
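Recombinant E. coli-expressed Tdp1 (1 nM) preincubated with compound 15 min at RT, then 5'-biotin/3'-phosphotyrosine-FITC DNA substrate (15 nM) added for 5 min. AlphaScreen beads (10 ug/ml) added, 10 min RT; tyrosine-FITC cleavage read as signal loss.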
TGFb confirm = confirmation of TGF-b signaling inhibitors in HepG2 reporter cells. Potency, µM (titrated, usually from 46.1 µM), inactives show top-dose activity, negative = inhibition, usual class: inhibitors. shares compounds with TGFb inhibitor. HepG2 CAGA-GFP TGF-b reporter, GFP fluorescence, 18 h; cells stimulated with TGF-beta, 500 pg/mL. AID 720534. hit rate 63% among 1,600; further: potency means the concentration at half of the fitted maximal effect; on the % scale 0 is the no-effect control and ±100 the full control effect; nearly all actives have a fitted effect of over 65% in size
HepG2 tox-2 = toxic to HepG2 cells in TGF-b counterscreen; shares compounds with TGFb inhibitor; Potency, µM (series often up to 46.1 µM), for the others: at the top dose activity, negative = cytotoxicity, actives largely listed as inhibitors; hit rate 27% among 1,600; AID 720535; HepG2 CAGA-GFP viability, ATP luminescence, 18 h; cells stimulated with TGF-beta, 500 pg/mL; further: potency means the concentration at half of the fitted maximal effect; on the % scale 0 is the no-effect control and ±100 the full control effect; nearly all actives have a fitted effect of over 70% in size
CCL64 TGFb inh = TGF-b inhibition, CCL64 orthogonal assay. shares compounds with TGFb inhibitor. CCL64 CAGA-GFP reporter, TGF-b stimulated, GFP fluorescence, 18 h. Potency, µM (series often up to 46.1 µM), for inactives: top-dose activity, negative = inhibition, actives largely listed as inhibitors. hit rate 41% among 1,600. AID 720536; further: potency means the concentration at half of the fitted maximal effect; nearly all actives have a fitted effect of over 65% in size
TGFb COP inh = validation of TGF-b inhibitors in HepG2 COP promoter reporter; HepG2 COP-GFP TGF-b reporter, GFP fluorescence, 18 h; cells stimulated by added recombinant TGF-beta; AID 720537; hit rate 3% among 1,600; Potency, µM (highest dose often 46.1 µM), for the others: at the top dose activity, negative = inhibition, most hits filed as inhibitors; shares compounds with TGFb inhibitor; further: potency means the concentration at half of the fitted maximal effect; nearly all actives have a fitted effect of over 70% in size
* hit, by the source's call. A selection: hits, their analogues and other compounds. The true share with any hit is near 18%. Unless noted, the call rests on the fitted dose curve; in most records, active means well fitted curve in the direction sought with a large enough effect; inconclusive means small, poorly fitted or top-dose-only effect, or another doubt; inactive means no such curve, though single readings can be large; an effect the other way counts as inactive or inconclusive.

For CCCN(c1ccc(C(C)C)cc1)S(=O)(=O)c1ccc2c(c1)n(C)c(=O)c(=O)n2C the results were DT40 TDP1 CPT 5%, DT40 TDP1 no CPT -5%, TGFb inhibitor -2%, HepG2 tox-1 -3% and TDP1 inh 2%.
`CN1C(=O)Cc2cc(S(=O)(=O)NCc3c(F)cccc3Cl)ccc21` gave DT40 TDP1 CPT inconclusive, IL1B secr inh 2, DT40 TDP1 no CPT 4%, TGFb inhibitor -27%, HepG2 tox-1 -8% and TDP1 inh 15%.
Screening COc1ccccc1-n1cnc2cc(NCc3ccco3)ccc21 returned DT40 TDP1 CPT 1.5µM*, IL1B secr inh -4, DT40 TDP1 no CPT 1.3µM*, TGFb inhibitor 8.9µM*, HepG2 tox-1 -2%, TDP1 inh 10%, TGFb confirm 13µM*, HepG2 tox-2 -4%, CCL64 TGFb inh 21µM* and TGFb COP inh -19%.
`O=C(Oc1ccc(Cl)c2cccnc12)c1ccco1` gave DT40 TDP1 CPT inconclusive, IL1B secr inh 64, DT40 TDP1 no CPT inconclusive, TGFb inhibitor 8.9µM*, HepG2 tox-1 -52%, TDP1 inh 6%, TGFb confirm -2%, HepG2 tox-2 -15%, CCL64 TGFb inh 22% and TGFb COP inh 4%.
`CC(=O)N(Cc1ccc(F)cc1)C1=C(NCc2ccccc2)C(=O)c2ccccc2C1=O` gave DT40 TDP1 CPT 1.6µM*, IL1B secr inh -93*, DT40 TDP1 no CPT 1.3µM*, TGFb inhibitor 6.3µM*, HepG2 tox-1 3.2µM*, TDP1 inh 9%, TGFb confirm 7.3µM*, HepG2 tox-2 3.7µM*, CCL64 TGFb inh 3.7µM* and TGFb COP inh inconclusive.
